The results in this text go back to PubChem BioAssay (EPA / NIEHS).

Records with an inconclusive call do not appear. A structure can be active in one record and inactive in another. Active and inactive are the calls of the source. Rule for the calls, unless noted: active = hit-call score of the fitted dose curve at least 0.9, where 1 is the maximum; inconclusive = response in the unintended direction; inactive = score below 0.9.

Read-out in assay [1]: UDP glucuronosyltransferase (UGT1A1), UGT1A1 (gene 54658)
In words: LTEA_HepaRG_UGT1A1: Life Technologies and Expression Analysis (LTEA) Assay for UDP glucuronosyltransferase (UGT1A1) using HepaRG (AID 2283538; active = hit-call score of the fitted dose curve at least 0.9, where 1 is the maximum; inactive = score below 0.9). As to conditions: mRNA level, 48 h; actives raise or lower the signal. An outline of the steps:
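Readout is UGT1A1 transcript level by qRT-PCR, normalized to three housekeeping genes, after 48 h chemical treatment of HepaRG cells. Concentrations ran from 100 uM down in half-log steps with 0.5% DMSO, and gain or loss relative to DMSO was fitted.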

Read-out in assay [2]: UDP glucuronosyltransferase (UGT1A6), UGT1A6 (gene 54578)
The experiment in a line: LTEA_HepaRG_UGT1A6: Life Technologies and Expression Analysis (LTEA) Assay for UDP glucuronosyltransferase (UGT1A6) using HepaRG (AID 2283539; active = hit-call score of the fitted dose curve at least 0.9, where 1 is the maximum; inactive = score below 0.9). As to conditions: mRNA level, 48 h; actives raise or lower the signal. An outline of the steps:
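Endpoint is UGT1A6 transcript induction or loss in a human liver cell line, quantified by TaqMan qRT-PCR 48 h after dosing. Concentrations ran from 100 uM downward in half-log steps in 0.5% DMSO; activity was fitted in both directions versus vehicle.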

Read-out in assay [3]: X-box binding protein 1 (XBP1), XBP1 (gene 7494)
In words: LTEA_HepaRG_XBP1: Life Technologies and Expression Analysis (LTEA) Assay for X-box binding protein 1 (XBP1) using HepaRG (AID 2283540; active = hit-call score of the fitted dose curve at least 0.9, where 1 is the maximum; inactive = score below 0.9). As to conditions: mRNA level, 48 h; actives raise or lower the signal. An outline of the steps:
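Human HepaRG monolayers receive test chemical for 48 h across an eight-point half-log series starting at 100 uM. XBP1 mRNA gain or loss is scored against DMSO by qRT-PCR.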

A short description of assay [4]: LTEA_HepaRG_LDH_cytotoxicity: Cytotoxicity Assessment in the Life Technologies and Expression Analysis (LTEA) Assay (AID 2283563). In short, it runs like this:
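Human HepaRG hepatic cells are treated with test chemicals for 48 h at up to 100 uM in 0.5% DMSO. Cytotoxicity is scored from medium LDH against the vehicle control.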

Assay [5] deals with Cellular tumor antigen p53 (Homo sapiens) (UniProt P04637). The experiment in a line: TOX21_p53_BLA_p2_ratio: Tox21 HCT-116 p53 Agonism Beta-lactamase Assay, Ratio, Phase 2 (AID 2283592). An outline of the steps:
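An inducible beta-lactamase reporter in HCT116 cells signals p53 pathway activation. After 16 h chemical exposure at 37C, cells load CCF4-AM substrate for 2 h at room temperature; activity is the cleaved/uncleaved emission ratio relative to DMSO.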

The target is the same in assay [6]. The experiment in a line: TOX21_p53_BLA_p3_ratio: Tox21 HCT-116 p53 Agonism Beta-lactamase Assay, Ratio, Phase 3 (AID 2283596). In short, it runs like this:
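HCT116 p53-bla cells (4000/well) given compound in DMSO (217-fold dilution) after 5 h, incubated 16 h at 37C. CCF4-AM substrate 2 h at room temperature; 460/530 nm emission ratio, gain fitted against DMSO.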

Assay [7] can be described thus: TOX21_p53_BLA_p4_viability: Viability Assessment in the Tox21 HCT-116 p53 Agonism Beta-lactamase Assay, Phase 4 (AID 2283597).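 Note: hits lower the luminescence signal meaning cytotoxicity.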 In short, it runs like this:
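Compound exposure of HCT116 cells lasts 16 h at 37C, 5% CO2, with DMSO stocks diluted 217-fold. Cellular ATP is then quantified by CellTiter-Glo luminescence after 30 min at room temperature.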

In assay [8] the target is Cellular tumor antigen p53 (Homo sapiens) (UniProt P04637). In words: TOX21_p53_BLA_p5_ratio: Tox21 HCT-116 p53 Agonism Beta-lactamase Assay, Ratio, Phase 5 (AID 2283599). In short, it runs like this:
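Beta-lactamase reporter ratio (blue 460 nm over green 530 nm, 405 nm excitation) after 2 h CCF4-AM loading, in HCT-116 cells exposed 16 h at 37 C to compounds pinned at 217-fold dilution. Increases relative to DMSO baseline scored.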

Assay [9] has the same target. In words: TOX21_p53_BLA_p4_ratio: Tox21 HCT-116 p53 Agonism Beta-lactamase Assay, Ratio, Phase 4 (AID 2283601). In short, it runs like this: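 Signal is the blue/green (460nm/530nm) ratio of cleaved versus uncleaved CCF4-AM substrate, read after 2 h substrate loading. Cells were HCT116 carrying the p53-responsive beta-lactamase reporter, dosed 16 h at 37C, 5% CO2; CellTiter-Glo measured in parallel.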

Assay [10] is described as follows: Tanguay_ZF_120hpf_MORT_legacy: (Legacy) Oregon State University Tanguay Lab 120 Hour Post-fertilization zebrafish Assay for Mortality (AID 2283633). In short, it runs like this: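 Mortality endpoint from a multiplexed whole-embryo zebrafish screen. Dechorionated wild-type embryos received compound at 6 hpf and remained under static exposure at 28C until 120 hpf, with death noted as a present/absent call.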

The nature of assay [11]: Tanguay_ZF_120hpf_SNOU_legacy: (Legacy) Oregon State University Tanguay Lab 120 Hour Post-fertilization zebrafish Assay for Snout Malformation (AID 2283637). In short, it runs like this: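 Snout malformation read as a yes/no call on brightfield images of 120 hpf larvae (Tropical 5D strain). Static exposure began at 6 hpf on dechorionated embryos in 0.64% DMSO, with gain of signal analysed versus DMSO controls.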

The nature of assay [12]: Tanguay_ZF_120hpf_JAW_legacy: (Legacy) Oregon State University Tanguay Lab 120 Hour Post-fertilization zebrafish Assay for Jaw Malformation (AID 2283638). In short, it runs like this: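 Static waterborne exposure of dechorionated wild-type (Tropical 5D) zebrafish from 6 to 120 hpf at 28C, 0.64% DMSO vehicle; 5uM trimethyltin chloride served as positive control. Jaw morphology recorded as binary at 120 hpf.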

Assay [13] in a line: Tanguay_ZF_120hpf_YSE_legacy: (Legacy) Oregon State University Tanguay Lab 120 Hour Post-fertilization zebrafish Assay for Yolk Sac Edema (AID 2283634). An outline of the steps: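 Readout: presence or absence of yolk sac edema at 120 hpf, fitted upward against DMSO controls. Exposure ran statically from 6 hpf in dechorionated embryos kept at 28C.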
Assay [14] can be described thus: Tanguay_ZF_120hpf_EYE_legacy: (Legacy) Oregon State University Tanguay Lab 120 Hour Post-fertilization zebrafish Assay for Eye Malformation (AID 2283636). In short, it runs like this:
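Read-out is binary presence or absence of eye malformation, scored by brightfield microscopy at 120 hpf. Single larvae were exposed from 6 hpf in embryo medium containing 0.64% DMSO, with DMSO as baseline.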

Assay [15] is described as follows: Tanguay_ZF_120hpf_AXIS_legacy: (Legacy) Oregon State University Tanguay Lab 120 Hour Post-fertilization zebrafish Assay for Body Axis Malformation (AID 2283635). An outline of the steps:
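Static 6–120 hpf chemical exposure of dechorionated wild-type 5D zebrafish, one per well at 28C; morphology endpoint scored binary at 120 hpf relative to DMSO control.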

A short description of assay [16]: Tanguay_ZF_120hpf_OTIC_legacy: (Legacy) Oregon State University Tanguay Lab 120 Hour Post-fertilization zebrafish Assay for Otic Vesicle Malformation (AID 2283639). In short, it runs like this:
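Embryos from 5D wild-type adults exposed in plates; DMSO 0.64% v/v final. Sealed, light-protected, 28C, static to 120 hpf. Otic vesicle malformation recorded as binary endpoint; gain-of-signal fitted vs DMSO.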

Assay [17] can be described thus: TOX21_p53_BLA_p2_viability: Viability Assessment in the Tox21 HCT-116 p53 Agonism Beta-lactamase Assay, Phase 2 (AID 2283591).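 Note: actives lower the ATP signal meaning cytotoxicity.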 An outline of the steps: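 Cytotoxicity readout: CellTiter-Glo ATP luminescence, 30 min at room temperature, after the beta-lactamase read. Cells were HCT116 exposed 16 h at 37C to compounds pin-transferred at 217-fold dilution from DMSO stocks.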

Assay [18] in a line: TOX21_p53_BLA_p3_viability: Viability Assessment in the Tox21 HCT-116 p53 Agonism Beta-lactamase Assay, Phase 3 (AID 2283593).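 Note: cells exposed to compound for 16 h before reading.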 An outline of the steps:
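Cellular ATP was quantified by CellTiter-Glo luminescence, read after 30 min at room temperature. Beforehand, HCT116 cells (4000/well) received compound 5 h post-seeding, 217-fold diluted from DMSO, then incubated 16 h at 37C.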

The nature of assay [19]: TOX21_p53_BLA_p5_viability: Viability Assessment in the Tox21 HCT-116 p53 Agonism Beta-lactamase Assay, Phase 5 (AID 2283600). An outline of the steps: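 Counter-readout for cytotoxicity: ATP-dependent luminescence from CellTiter-Glo, read in the beta-lactamase wells after 30 min at RT, following a 16 h compound exposure at 37C.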

Cellular tumor antigen p53 (Homo sapiens), sequence (P04637 whole entry, looked up): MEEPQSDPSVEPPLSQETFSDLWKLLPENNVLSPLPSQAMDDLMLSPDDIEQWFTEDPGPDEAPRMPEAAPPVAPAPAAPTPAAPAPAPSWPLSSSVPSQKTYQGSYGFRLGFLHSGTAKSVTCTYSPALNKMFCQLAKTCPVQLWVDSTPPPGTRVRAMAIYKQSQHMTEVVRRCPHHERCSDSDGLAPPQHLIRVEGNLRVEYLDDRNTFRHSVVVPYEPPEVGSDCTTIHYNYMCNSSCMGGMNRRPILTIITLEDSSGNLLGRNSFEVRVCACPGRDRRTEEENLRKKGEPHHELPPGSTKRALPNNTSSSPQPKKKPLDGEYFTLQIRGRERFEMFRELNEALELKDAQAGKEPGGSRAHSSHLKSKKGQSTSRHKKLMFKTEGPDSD

Regarding `COc1ccc(C(=O)Nc2nc3ccccc3c(NCc3ccccc3)c2C#N)cc1`, the AC50 – broadly, the midpoint of the concentration-response curve, whichever way the signal moves – in [1] was 3.8 µM (active); in assay [3], 13.2 µM (active); in assay [5], 60.1 µM (active); in assay [8], 63.1 µM (active); in [9] it was 72.8 µM (active). The compound was called inactive in [2], in assay [4], in assay [6], in assay [7], in assay [10] and in [11]. Moreover, the outcome in assay [12] was inactive.
Turning to `CCCC(=O)O`, the call in assay [1], in assay [2], in assay [3], in assay [4], in assay [10] and in assay [13] was inactive. Moreover, the outcome in [14] and in assay [11] was inactive.
With `CC(=O)S[C@H](C(=O)N[C@H]1Cc2ccccc2[C@H]2CCC[C@@H](C(=O)O)N2C1=O)C(C)C`, the compound was classed as inactive in assay [1], in [2], in assay [3], in assay [4], in assay [5] and in assay [6]. Moreover, the outcome in [8], in assay [10], in assay [15], in assay [14], in assay [11] and in assay [12] was inactive. Moreover, the compound was called inactive in assay [16].
Regarding `OCC(CO)n1cnc(-c2ccc(F)cc2)c1-c1ccnc(Oc2ccccc2)n1`, the concentration at half-maximal activity (AC50) in assay [1] was 24.9 µM (active). For the same compound, the compound was classed as inactive in assay [2], in assay [3], in assay [4], in assay [17], in assay [5] and in assay [18]. Also, the outcome in assay [7], in [8], in assay [19], in assay [10], in [11] and in assay [12] was inactive. In addition, the result in assay [16] was inactive.
In the case of `OCC(O)CO`, the outcome in assay [1], in [2], in assay [3], in [4], in [10] and in [13] was inactive. Also, the call in assay [15], in assay [14], in assay [11], in [12] and in [16] was inactive.
With `C=CCc1ccc(OC)c(OC)c1`, the compound was classed as inactive in assay [1], in assay [2], in assay [3], in assay [4], in assay [17] and in [5]. Further, the compound was classed as inactive in assay [18], in [6], in assay [8], in assay [19], in assay [13] and in assay [14]. The result in assay [11], in assay [12] and in [16] was inactive.
On to `O=C(O)c1[nH]n(-c2ccc(S(=O)(=O)O)cc2)c(=O)c1N=Nc1ccc(S(=O)(=O)O)cc1`, for which the compound was classed as inactive in assay [1], in assay [2], in [3], in assay [4], in [5] and in [18]. For the same compound, the outcome in assay [6], in assay [7], in assay [8], in [19], in assay [10] and in assay [14] was inactive. The result in assay [11], in assay [12] and in assay [16] was inactive. In addition, the AC50 in assay [5] is 0.000189 µM (active); in [6], 0.0528 nM (active); in [8], 6.52e-05 µM (active).
